An excerpt weighted towards active compounds, which were near 19% of everything screened.
Giardia kill – Giardia lamblia killing. 0.15% of 340,000 active. activity change, % at 7.66 µM, hits read low. Giardia lamblia trophozoite viability; in the data active = activity change below about -80%; inconclusive = between about -30% and that limit;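 also: parasites exposed to compound for two days anaerobically before the ATP read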
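Each well holds 100 Giardia trophozoites and compound. After two days (48 hrs) at 37 deg C in anaerobic conditions, ATP is quantified by luminescence.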
TDP1 cell CPT – DT40-hTDP1 cell growth loss with CPT. chicken DT40 Tdp1-/-;hTDP1 cells + 20 nM CPT, ATP luminescence, 48 h. Potency, µM (series often up to 46.2 µM), without a hit: top-dose activity change, negative = growth inhibition, actives largely listed as inhibitors. 12% of 420,000 active; also: potency is read from the fitted curve at half-maximal effect; nearly all actives have a fitted effect of over 55% in size
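Chicken DT40 Tdp1-/- cells stably complemented with human TDP1 were seeded at 400 cells/well in medium containing 20 nM camptothecin, exposed to pin-transferred compounds, and grown at 37 °C for at least 48 hr. Viability was read as ATP luminescence.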
ELG1 repair inh – blocks ELG1-dependent DNA repair in HEK293T cells; HEK293T ELG1-luciferase reporter, luminescence, 16 h; DNA damage induced by 5-fluorouridine; Potency, µM (series often up to 46.1 µM), for inactives: top-dose activity change, negative = inhibition, hits mostly inhibitors; 2.3% of 330,000 active; also: potency is read from the fitted curve at half-maximal effect; nearly all actives have a fitted effect of over 55% in size
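Step one: seed 2,000 cells per well. Step two: pin-transfer compound or DMSO alongside 5-fluorouridine. Step three: incubate 16 hr, 37 °C, 5% CO2. Step four: add ONE-Glo, wait 30 min, read luminescence.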
IL1B secr inh – inhibitors of inflammasome signaling (IL-1 beta secretion); THP-1 LPS/ATP IL-1B secretion, AlphaLISA, 16 h; stronger effect = lower value; activity change, % at 57.5 µM; 4.7% of 360,000 active; in the data active = activity change below about -50%; inconclusive = mostly about -30% to -49%
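THP-1 cells pretreated 1 hr with compounds (up to 57.5 uM final), then stimulated with LPS (250 ng/mL final) plus ATP (1.25 mM final); secreted IL-1B measured by AlphaLISA after 16 hr, decreased signal indicating inhibition.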
TDP1 inh – blocks human tyrosyl-DNA phosphodiesterase 1; recombinant TDP1, AlphaScreen DNA substrate cleavage; 0.28% of 350,000 active; Potency, µM (highest dose often 130 µM), for inactives: at the highest dose activity change, negative = inhibition, most hits filed as inhibitors; AID 485290; also: potency is read from the fitted curve at half-maximal effect; nearly all actives have a fitted effect of over 40% in size
Target sequence (Q9NUW8 whole entry, looked up): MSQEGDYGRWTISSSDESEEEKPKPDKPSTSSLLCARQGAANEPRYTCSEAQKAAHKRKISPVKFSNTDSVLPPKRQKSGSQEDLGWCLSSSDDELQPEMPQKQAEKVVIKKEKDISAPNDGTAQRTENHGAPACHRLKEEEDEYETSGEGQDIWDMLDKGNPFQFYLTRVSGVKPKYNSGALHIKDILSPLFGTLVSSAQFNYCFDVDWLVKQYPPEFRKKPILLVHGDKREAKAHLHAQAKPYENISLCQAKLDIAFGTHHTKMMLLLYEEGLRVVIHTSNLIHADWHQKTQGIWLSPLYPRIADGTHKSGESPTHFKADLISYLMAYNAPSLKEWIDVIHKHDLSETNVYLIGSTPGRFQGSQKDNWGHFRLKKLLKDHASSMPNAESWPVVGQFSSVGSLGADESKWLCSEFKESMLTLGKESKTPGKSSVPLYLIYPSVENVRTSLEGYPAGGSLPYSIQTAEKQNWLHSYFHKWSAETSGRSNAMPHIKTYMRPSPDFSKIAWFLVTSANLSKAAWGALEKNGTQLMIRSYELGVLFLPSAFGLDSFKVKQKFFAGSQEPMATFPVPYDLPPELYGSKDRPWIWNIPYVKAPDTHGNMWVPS
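Signal: AlphaScreen proximity between streptavidin donor and anti-FITC acceptor beads on intact substrate. Reaction: Tdp1 1 nM, substrate 15 nM final, 5 min RT after 15 min compound preincubation.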
TDP1 cell noCPT – qHTS for Inhibitors of human tyrosyl-DNA phosphodiesterase 1 (TDP1): qHTS in cells in absence of CPT. DT40 Tdp1-/- hTDP1 cells, no CPT, ATP luminescence, 48 h. 15% of 420,000 active. Potency, µM (top dose mostly 46.2 µM), inactives show top-dose activity change, negative = growth inhibition, most hits filed as inhibitors; also: potency is read from the fitted curve at half-maximal effect; nearly all actives have a fitted effect of over 55% in size
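Luminescent ATP content (CellTiter-Glo) served as the growth readout. Knockout chicken DT40 cells expressing human TDP1 were exposed to compounds without camptothecin for a minimum 48 hr at 37 °C.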
ELG1 FLuc counter – luciferase inhibition in cell-free luciferin readout for ELG1 hits; shares compounds with ELG1 repair inh; cell-free firefly luciferase luminescence counter-screen, ViewLux; 3% of 350 active; Potency, µM (top dose mostly 46.1 µM), for the others: at the highest dose activity change, negative = inhibition, most hits filed as inhibitors; also: potency is read from the fitted curve at half-maximal effect
ELG1-Luc inh – confirmation of human ELG1-dependent DNA repair inhibitors | shares compounds with ELG1 repair inh | HEK293T ELG1-luciferase levels, luminescence; cells co-treated with 5-fluorouridine | Potency, µM (series often up to 46.1 µM), inactives show at the highest dose activity change, negative = inhibition, most hits filed as inhibitors | 68% of 670 active; also: potency is read from the fitted curve at half-maximal effect; nearly all actives have a fitted effect of over 55% in size
ELG1-Luc MMS – inhibits ELG1-dependent repair under MMS stimulation in HEK293T cells | shares compounds with ELG1 repair inh | HEK293T luciferase-tagged ELG1 level, MMS stimulated | Potency, µM (titrated, usually from 46.1 µM), without a hit: at the highest dose activity change, negative = inhibition, usual class: inhibitors | 53% of 670 active; also: potency is read from the fitted curve at half-maximal effect; nearly all actives have a fitted effect of over 60% in size
ELG1 5FU viab – confirmation of ELG1 repair inhibitors: viability with 5FU | shares compounds with ELG1 repair inh | cell viability with 5-FU, ELG1-dependent repair | Potency, µM (series often up to 46.1 µM), for the others: top-dose activity change, negative = viability loss, usual class: cytotoxic | 670 tested, under 10 active | AID 624250;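 also: ELG1-luc HEK293T cells cotreated with 5-fluorouridine at 10 µM final; potency is read from the fitted curve at half-maximal effect; viability measured 16 h after compound addition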
ELG1 MMS cell – confirmation of ELG1 repair inhibitors: viability with MMS; Cell viability with MMS, ELG1-dependent DNA repair; Potency, µM (series often up to 46.1 µM), without a hit: at the highest dose activity change, negative = viability loss, most hits filed as cytotoxic; shares compounds with ELG1 repair inh; AID 624251; 33% of 670 active;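 also: ELG1-luc HEK293T cells co-treated with 10 µM MMS; potency is read from the fitted curve at half-maximal effect; viability read 16 h after compound addition; nearly all actives have a fitted effect of over 60% in size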
ELG1 unstim viab – unstimulated viability counter-screen for ELG1 repair hits. Potency, µM (titrated, usually from 45.9 µM), without a hit: top-dose activity change, negative = loss of viability, actives largely listed as cytotoxic. 8% of 900 active. AID 624252. shares compounds with ELG1 repair inh. cell viability counter-screen, unstimulated, luminescence;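 also: potency is read from the fitted curve at half-maximal effect; compound exposure lasted 16 hours before reading; nearly all actives have a fitted effect of over 55% in size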
FLuc biochem – inhibits purified firefly luciferase, counter-screen for ELG1 hits | shares compounds with ELG1 repair inh | purified firefly luciferase, luminescence counter-screen | Potency, µM (series often up to 57.5 µM), for the others: at the highest dose activity, negative = inhibition, actives largely listed as inhibitors | 10% of 350 active | AID 624253; also: potency is read from the fitted curve at half-maximal effect
* marks the source's active call; other numbers are inactive results; [ ] = remark or other dose. Unless noted, calls follow the shape of the dose curve; as a rule, active = well fitted curve in the direction sought with a large enough effect; inconclusive = small, poorly fitted or top-dose-only effect, or another doubt; inactive = no such curve, though single readings can be large; an effect the other way counts as inactive or inconclusive. % is scaled to controls: 0 for no effect and ±100 for the full control effect.

Results for COc1cc(/C=C/C(=O)Nc2ccc3nc4n(c(=O)c3c2)CCCC4)cc(OC)c1OC ?
Giardia kill: 16.3; TDP1 cell CPT: inconclusive; ELG1 repair inh: 4.61µM*; IL1B secr inh: inconclusive; TDP1 inh: 2.7%; TDP1 cell noCPT: inconclusive; ELG1-Luc inh: 2.81µM*; ELG1-Luc MMS: 9.96µM*; ELG1 5FU viab: inconclusive; ELG1 MMS cell: -2.7%; ELG1 unstim viab: -15.3%

What do the screens show for `O=C1c2cccc(OCc3ccc(F)cc3)c2CCN1Cc1ccccc1`?
Giardia kill: 5.0; TDP1 cell CPT: inconclusive; ELG1 repair inh: inconclusive; IL1B secr inh: -57.2*; TDP1 inh: 4.4%; TDP1 cell noCPT: inconclusive; ELG1-Luc inh: inconclusive; ELG1-Luc MMS: 4.45µM*; ELG1 5FU viab: -10.3%; ELG1 MMS cell: 6.28µM*; ELG1 unstim viab: inconclusive

How did CCOc1ccc(CC(=O)Nc2ccc(NC(=O)c3ccco3)cc2)cc1OCC do in these assays?
Giardia kill: -0.4; TDP1 cell CPT: inconclusive; ELG1 repair inh: 2.31µM*; IL1B secr inh: inconclusive; TDP1 inh: -2.5%; TDP1 cell noCPT: -6.2%; ELG1-Luc inh: inconclusive; ELG1-Luc MMS: 0.0628µM*; ELG1 5FU viab: 11.9%; ELG1 MMS cell: 0.0705µM*; ELG1 unstim viab: 7.9%

How did O=C1c2cccc3cc([N+](=O)[O-])cc(c23)C(=O)N1c1nncs1 do in these assays?
Giardia kill: 5.1; TDP1 cell CPT: 1.7%; IL1B secr inh: 9.1; TDP1 cell noCPT: -6.7%

Results for O=C(CSc1n[nH]c(-c2ccco2)n1)Nc1ccccc1 ?
Giardia kill: -11.8; TDP1 cell CPT: -13.2%; ELG1 repair inh: 12.8%; IL1B secr inh: 11.2; TDP1 inh: -13.4%; TDP1 cell noCPT: 6.6%

Results for Cc1noc2ncnc(N3CCCCC3)c12 ?
Giardia kill: 4.3; TDP1 cell CPT: -24.5%; ELG1 repair inh: -17.2%; IL1B secr inh: 5.7; TDP1 inh: -0.6%; TDP1 cell noCPT: inconclusive

Results for Cc1cccc(S(=O)(=O)NC(=O)C2(C)CCN2C(=O)C/C=C/c2ccccc2)c1 (stereo not given) ?
TDP1 cell CPT: -18.3%; IL1B secr inh: 9.4; TDP1 cell noCPT: -0.2%

How did CSc1ncccc1C(=O)OCC(=O)Nc1ccc2c(c1)CCC2 do in these assays?
Giardia kill: 32.8; TDP1 cell CPT: -2.1%; ELG1 repair inh: inconclusive; IL1B secr inh: -8.7; TDP1 inh: 0.2%; TDP1 cell noCPT: 2.4%

Results for Cc1ccc(CNC(=O)c2oc3ccc(S(=O)(=O)N4CCC5(CC4)OCCO5)cc3c2C)cc1 ?
Giardia kill: 8.8; TDP1 cell CPT: -20.3%; ELG1 repair inh: 0.82µM*; IL1B secr inh: 0.0; TDP1 inh: 2.6%; TDP1 cell noCPT: inconclusive; ELG1 FLuc counter: inconclusive; ELG1-Luc inh: 3.54µM*; ELG1-Luc MMS: 14.1µM*; ELG1 5FU viab: inconclusive; ELG1 MMS cell: 22.3µM*; ELG1 unstim viab: inconclusive; FLuc biochem: -0.6%

How did Cc1cccc2c(=O)cc(CSCC(=O)Nc3ccc(Cl)cc3)[nH]c12 do in these assays?
TDP1 cell CPT: -27.3%; TDP1 cell noCPT: -28.6%

What do the screens show for `COCCn1c(=N)c(C(=O)NCCc2ccc(OC)cc2)cc2c(=O)n3cccc(C)c3nc21`?
Giardia kill: -13.0; TDP1 cell CPT: 23.1µM*; ELG1 repair inh: inconclusive; IL1B secr inh: -5.0; TDP1 inh: -5.2%; TDP1 cell noCPT: 29.1µM*; ELG1-Luc inh: 4.99µM*; ELG1-Luc MMS: inconclusive; ELG1 5FU viab: inconclusive; ELG1 MMS cell: 2.7%; ELG1 unstim viab: inconclusive

Results for CCOC(=O)[C@]12CCCC=C1N(Cc1ccco1)C(=O)[C@H](CC(=O)N1CCN(C(=O)c3ccco3)CC1)C2 ?
TDP1 cell CPT: -1.6%; IL1B secr inh: -10.5; TDP1 cell noCPT: -16.3%

Results for CCc1nc(CN2CCN(c3ccc(C(F)(F)F)cn3)CC2)c(C)[nH]1 ?
Giardia kill: -2.0; TDP1 cell CPT: 11.6µM*; ELG1 repair inh: inconclusive; IL1B secr inh: -0.3; TDP1 cell noCPT: 6.51µM*; ELG1-Luc inh: inconclusive; ELG1-Luc MMS: 3.15µM*; ELG1 5FU viab: -3.5%; ELG1 MMS cell: 4.45µM*; ELG1 unstim viab: inconclusive

Results for CCOC(=O)CCSc1nnc(-c2cccnc2)n1-c1ccccc1OC ?
Giardia kill: -1.4; TDP1 cell CPT: -22.2%; ELG1 repair inh: 12.0%; IL1B secr inh: -1.1; TDP1 inh: -2.1%; TDP1 cell noCPT: -7.0%
